The results in this text go back to PubChem BioAssay.

Molecules are shown by their SMILES. Active and inactive are the calls of the source.

Assay [1] is described as follows: binders of probe aFSTL3 on microarray, primary screen, stem cell growth factor project, biochemical, small-molecule microarray, fluorescence 635/667 (AID 1064).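 Further: measures binding of the biotinylated anti-FSTL3 antibody to printed compounds.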 The following applies: higher = more signal.
Assay [2] is described as follows: binders from COS7 lysate, DM2A8 probe, primary screen, torsin A project, cell lysate, small-molecule microarray, fluorescence 635/667 (AID 1065). The following applies: higher = more signal, COS7 lysate expressing mutant human TOR1A.
Assay [3] in a line: binders of probe aFGF2 on microarray, primary screen, stem cell growth factor project, biochemical, small-molecule microarray, fluorescence 635/667 (AID 1067).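 Further: measures binding of biotinylated aFGF2 protein to printed compounds on slides; z-score merges feature fluorescence and signal-to-noise across triplicate slides.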 Particulars: higher = more signal.
Assay [4] in a line: binders of probe aFGF10 on microarray, primary screen, stem cell growth factor project, biochemical, small-molecule microarray, fluorescence 635/667 (AID 1071).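 Further: score merges 667 nm spot intensity and signal to noise from triplicate slides.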 Particulars: higher = more signal.
The target of assay [5] is Neurogenic locus notch homolog protein 2 (Homo sapiens) (UniProt Q04721). In words: Notch2 binders on small-molecule microarrays, primary screen, biochemical, small-molecule microarray, 635 nm fluorescence, stem cell growth factors (AID 1073). The following applies: Notch2 binding, higher = more signal.
Chain of Neurogenic locus notch homolog protein 2 (Homo sapiens) (Q04721 whole entry, looked up, canonical isoform): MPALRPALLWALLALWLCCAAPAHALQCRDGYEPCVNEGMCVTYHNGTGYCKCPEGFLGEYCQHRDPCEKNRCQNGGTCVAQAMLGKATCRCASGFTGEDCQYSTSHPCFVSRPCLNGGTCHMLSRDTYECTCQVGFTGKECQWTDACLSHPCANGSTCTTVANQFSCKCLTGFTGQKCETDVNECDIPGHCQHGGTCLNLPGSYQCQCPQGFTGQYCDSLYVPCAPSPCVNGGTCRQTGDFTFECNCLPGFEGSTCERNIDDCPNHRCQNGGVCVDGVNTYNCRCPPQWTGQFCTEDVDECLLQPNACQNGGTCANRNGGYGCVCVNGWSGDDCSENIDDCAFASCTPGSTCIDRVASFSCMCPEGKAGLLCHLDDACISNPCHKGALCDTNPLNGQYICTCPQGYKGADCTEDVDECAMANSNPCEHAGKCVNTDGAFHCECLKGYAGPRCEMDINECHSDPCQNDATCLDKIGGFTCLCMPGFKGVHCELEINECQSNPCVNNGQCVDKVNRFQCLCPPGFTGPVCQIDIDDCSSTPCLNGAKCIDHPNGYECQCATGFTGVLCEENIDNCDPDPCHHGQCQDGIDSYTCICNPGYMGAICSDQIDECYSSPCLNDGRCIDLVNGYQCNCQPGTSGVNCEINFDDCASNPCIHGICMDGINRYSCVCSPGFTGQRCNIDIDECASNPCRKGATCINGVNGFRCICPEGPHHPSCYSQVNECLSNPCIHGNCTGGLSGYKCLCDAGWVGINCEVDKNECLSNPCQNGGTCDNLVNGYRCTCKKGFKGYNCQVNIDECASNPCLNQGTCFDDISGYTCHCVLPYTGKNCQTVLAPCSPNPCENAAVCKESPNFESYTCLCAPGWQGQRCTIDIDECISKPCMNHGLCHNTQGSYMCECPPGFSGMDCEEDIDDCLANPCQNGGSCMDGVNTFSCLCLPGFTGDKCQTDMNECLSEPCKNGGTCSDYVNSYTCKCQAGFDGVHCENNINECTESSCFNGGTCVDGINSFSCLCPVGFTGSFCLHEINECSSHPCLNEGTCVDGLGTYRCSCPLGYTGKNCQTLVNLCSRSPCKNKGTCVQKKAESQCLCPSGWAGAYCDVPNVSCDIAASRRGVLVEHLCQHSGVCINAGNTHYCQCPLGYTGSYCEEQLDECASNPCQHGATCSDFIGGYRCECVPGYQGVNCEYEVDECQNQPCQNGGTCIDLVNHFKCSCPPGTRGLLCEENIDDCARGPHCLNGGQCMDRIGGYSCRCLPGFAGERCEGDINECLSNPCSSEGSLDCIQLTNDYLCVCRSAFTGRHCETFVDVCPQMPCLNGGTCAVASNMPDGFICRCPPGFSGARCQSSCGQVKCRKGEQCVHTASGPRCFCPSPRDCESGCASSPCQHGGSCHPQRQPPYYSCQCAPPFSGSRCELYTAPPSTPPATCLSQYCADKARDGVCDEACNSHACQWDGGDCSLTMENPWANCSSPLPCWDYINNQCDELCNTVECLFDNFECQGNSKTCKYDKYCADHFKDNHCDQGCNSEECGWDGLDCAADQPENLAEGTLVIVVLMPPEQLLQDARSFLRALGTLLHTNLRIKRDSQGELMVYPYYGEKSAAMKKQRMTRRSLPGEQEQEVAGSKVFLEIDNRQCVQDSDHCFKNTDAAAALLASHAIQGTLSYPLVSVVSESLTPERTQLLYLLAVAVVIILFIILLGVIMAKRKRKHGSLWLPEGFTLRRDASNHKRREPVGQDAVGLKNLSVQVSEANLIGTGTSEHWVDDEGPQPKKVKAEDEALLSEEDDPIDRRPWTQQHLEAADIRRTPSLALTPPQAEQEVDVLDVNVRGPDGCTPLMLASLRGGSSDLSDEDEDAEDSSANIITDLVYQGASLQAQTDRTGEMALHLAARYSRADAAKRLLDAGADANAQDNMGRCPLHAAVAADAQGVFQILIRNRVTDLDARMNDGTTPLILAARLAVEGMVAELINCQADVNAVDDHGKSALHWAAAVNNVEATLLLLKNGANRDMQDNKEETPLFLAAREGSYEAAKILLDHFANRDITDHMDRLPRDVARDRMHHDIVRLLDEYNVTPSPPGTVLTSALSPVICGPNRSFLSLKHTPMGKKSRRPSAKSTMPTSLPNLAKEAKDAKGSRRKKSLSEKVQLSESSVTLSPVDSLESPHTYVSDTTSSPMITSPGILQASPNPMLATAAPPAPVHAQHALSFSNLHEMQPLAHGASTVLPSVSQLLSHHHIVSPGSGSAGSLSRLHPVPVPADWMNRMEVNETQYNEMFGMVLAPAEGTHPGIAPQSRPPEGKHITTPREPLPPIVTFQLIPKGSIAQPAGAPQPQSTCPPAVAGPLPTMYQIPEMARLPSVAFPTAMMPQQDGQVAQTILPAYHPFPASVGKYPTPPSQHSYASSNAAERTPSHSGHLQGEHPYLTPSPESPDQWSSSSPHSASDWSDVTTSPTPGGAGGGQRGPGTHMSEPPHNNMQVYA
Assay [6] addresses Pro-neuregulin-1, membrane-bound isoform (Homo sapiens) (UniProt Q02297). In words: NRG1 binders on small-molecule microarrays, primary screen, psychiatric disease protein project, biochemical, small-molecule microarray, fluorescence 635/667 (AID 1075).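 Further: score combines 667 nm spot fluorescence with signal to noise.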 The following applies: NRG1 binding, 635 nm fluorescence, higher = more signal.
The test system of assay [7] is Neuregulin-1 EGF-like domain. Briefly: binders of neuregulin-1 EGF-like domain, primary screen, biochemical, small-molecule microarray, 635 nm fluorescence (AID 1081).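 Further: binding of the protein to compounds printed on small-molecule microarray slides.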 Particulars: small-molecule microarray binding, higher = more signal.
Assay [8] can be described thus: FRG1 promoter luciferase signal modulators, primary screen, FRG1 inhibition for FSHD, cell-based, C2C12 myotubes, firefly/Renilla luciferase, luminescence (AID 1084). Particulars: higher = more signal, called active from +8 up or from −8 down.
Assay [9] in a line: binders of probe aFST on microarray, primary screen, stem cell growth factor project, biochemical, small-molecule microarray, fluorescence 635/667 (AID 1086).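 Further: score merges 667 nm fluorescence with signal-to-noise of each printed compound spot.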 The following applies: higher = more signal.
The nature of assay [10]: binders of probe aHhip on microarray, primary screen, stem cell growth factor project, biochemical, small-molecule microarray, fluorescence 635/667 (AID 1087).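 Further: score merges spot fluorescence at 667nm with spot signal to noise ratio.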 Particulars: higher = more signal.

Chain of Pro-neuregulin-1, membrane-bound isoform (Homo sapiens) (Q02297 whole entry, looked up, the tested form may be a part, canonical isoform): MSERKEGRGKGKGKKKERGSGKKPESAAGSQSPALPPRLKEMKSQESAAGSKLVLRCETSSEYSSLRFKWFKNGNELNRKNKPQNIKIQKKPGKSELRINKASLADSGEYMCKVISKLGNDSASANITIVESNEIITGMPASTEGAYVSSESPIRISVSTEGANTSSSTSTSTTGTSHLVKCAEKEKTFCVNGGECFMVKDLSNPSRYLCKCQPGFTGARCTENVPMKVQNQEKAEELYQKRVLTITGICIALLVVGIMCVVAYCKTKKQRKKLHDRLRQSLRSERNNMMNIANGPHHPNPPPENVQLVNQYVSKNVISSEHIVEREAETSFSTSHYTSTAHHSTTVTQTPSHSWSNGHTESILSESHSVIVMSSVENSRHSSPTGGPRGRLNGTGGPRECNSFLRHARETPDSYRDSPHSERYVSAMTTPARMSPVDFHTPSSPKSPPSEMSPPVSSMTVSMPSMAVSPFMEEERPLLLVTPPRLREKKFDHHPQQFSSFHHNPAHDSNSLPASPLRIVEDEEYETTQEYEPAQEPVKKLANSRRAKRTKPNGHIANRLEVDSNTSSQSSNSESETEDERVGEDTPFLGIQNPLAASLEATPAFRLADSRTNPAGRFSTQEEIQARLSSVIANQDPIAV

For the compound `COC(=O)[C@@]1(Cc2ccc(F)cc2)[C@H]2c3cc(C(=O)N(C)C)n(Cc4nc5ccccc5[nH]4)c3C[C@H]2CN1C(=O)c1ccccc1`, the composite z-score in assay [1] was 0.258; in assay [2] it was -1.35; in assay [3], 0.349; in [4] it was 0.841; in [5], 1.66; in assay [6], 2.13. The figures for the composite z-score in assay [7], in assay [9] and in [10] were 1.13, 1.36 and -0.139, respectively. Moreover, the z-score in assay [8] is -0.169 (inactive).

With `Cc1ccc(S[C@]2(C(=O)NCCN3CCOCC3)CC(=O)N(Cc3ccccc3)[C@@H]2c2ccc(CO)cc2I)cc1`, the composite z-score in [1] was 1.09; in assay [2], -0.883; in assay [3] it was -0.0564; in [4], -0.165; in assay [5], -1.51; in [6], 0.742. Also, the composite z-score in assay [7] is 1.49; in [9] it was -0.39; in [10] it was -0.0645. For the same compound, in [8], the z-score was -0.456 (inactive).

Take `COc1ccc([Si](C)(C)[C@H]2[C@H](CCn3cc([C@H](O)c4ccccc4)nn3)O[C@@]3(C(=O)N(Cc4cccc(N5CCOC5=O)c4)c4ccccc43)[C@@H]2C)cc1`: the composite z-score in assay [1] was -0.218; in [2], 0.071; in assay [3] it was -0.003; in assay [4], 0.29; in [5], 0.401; in [6] it was 0.209. The composite z-score in assay [7] was 1.04; in assay [9] it was -0.0127; in [10] it was 0.155. Further, in assay [8], the z-score was -0.955 (inactive).

`CC(C)(C)OC(=O)CC[C@@]1(C(=O)NCC(O)CO)N=C(c2ccc(OCCCO)cc2)O[C@@H]1c1ccccc1N=[N+]=[N-]` (stereo not given in full): the composite z-score in [1] is 0.119; in assay [2], 1.11; in [3], 0.0599; in assay [4] it was 0.559; in [5], 1.2; in [6], 1.97. Moreover, the composite z-score in assay [7] was 1.17; in [9] it was 0.552; in [10], -0.0618. In assay [8], the z-score was 2.43 (inactive).

Turning to `COCCCNC(=O)[C@@]1(Cc2ccccc2N=[N+]=[N-])N=C(c2ccc(OCCCO)cc2)O[C@H]1c1ccccc1N=[N+]=[N-]`, the composite z-score in assay [1] was 0.622; in [2], 0.81; in [3], -0.252; in assay [4] it was 0.436; in [5], 1.37; in [6], 1.52. Further, the composite z-score in [7] was 0.831; in assay [9] it was 1.36; in [10], -0.26. Further, the z-score in [8] was -0.702 (inactive).

Regarding `C=C(CCCC)C(=O)CC[C@H](OC(=O)c1cccnc1)c1ccccc1OCCO`, the composite z-score in [1] is 0.453; in [2], 0.657; in [3], -0.0573; in assay [4] it was 0.726; in assay [5], -0.261; in assay [6], -0.113. In addition, the composite z-score is 0.22 in assay [7], 0.0241 in assay [9] and 0.0505 in assay [10]. The z-score in assay [8] was 1.28 (inactive).

For `CC(C)C[C@@H]1NC(=O)[C@H]2C[C@@H](C(=O)NCCCCCCN)[C@@H](c3ccc(O)cc3)N2C1=O`, the composite z-score is 0.839 in assay [1]; 0.252 in assay [2]; -0.0212 in [3]; -0.0652 in [4]; -0.277 in assay [5]; 0.612 in [6]. Besides, the composite z-score amounted to 1.1 in [7], 0.472 in assay [9] and 0.134 in [10]. The z-score in [8] was -0.811 (inactive).

Consider `[N-]=[N+]=NCc1ccccc1C[C@]1(C(=O)N2CCOCC2)N=C(c2ccc(OCCCO)cc2)O[C@H]1c1ccccc1N=[N+]=[N-]`, for which the composite z-score in assay [1] was found to be 0.0631; in assay [2], 1.43; in assay [3], 0.136; in assay [4] it was 1.12; in assay [5], 1.55; in assay [6], 0.872. For the same compound, the composite z-score in [7] came to 1.29; in assay [9], 2.05; in assay [10], 0.259. Moreover, the z-score in [8] is -0.395 (inactive).

`COc1cc(OC)c(C(O)C2C=CC3C(=O)NC(=O)C3N2Nc2ccc(Cl)cc2Cl)cc1Br` (stereo not given): the composite z-score in assay [1] is 0.379; in [2] it was -0.0156; in [3], 0.19; in assay [4], 0.141; in assay [5], 1.61; in [6] it was 1.9. In addition, the results for the composite z-score in assay [7], in assay [9] and in [10] were 1.11, 1.58 and -0.199, respectively. The z-score in assay [8] is 0.809 (inactive).

Consider `COc1ccc(CCNC(=O)[C@@]2(Sc3ccc(C)cc3)CC(=O)N(C3CCCCC3)[C@@H]2c2ccc(CO)cc2I)cc1`, for which the composite z-score in assay [1] was -0.113; in assay [2] it was 0.567; in assay [3], 0.0561; in [4], 0.773; in assay [5], 1.23; in assay [6] it was 1.29. The composite z-score in [7] was 1.02; in assay [9], 0.306; in [10] it was -0.0237. In assay [8], the z-score is -1.57 (inactive).

As to `O=C(C1N=C(c2ccc(OCCCO)cc2)N(c2ccccc2)O1)N1CCOCC1` (stereo not given), the composite z-score in [1] was -0.428; in [2], 0.267; in [3], 0.0646; in assay [4] it was 1.28; in assay [5], 1.45; in assay [6], 1.27. In addition, the composite z-score in assay [7] was 0.336; in [9], 0.974; in assay [10], -0.113. Besides, the z-score in assay [8] is 2.27 (inactive).

For `COCCOC(=O)N1C(=O)[C@@]2(c3cc(C#Cc4ccc(OC)cc4)ccc31)[C@H](c1ccc(O)cc1)N1[C@H](c3ccccc3)[C@H](c3ccccc3)OC(=O)[C@H]1[C@@H]2C(=O)NC[C@H](O)c1ccccc1`, the composite z-score was -0.273 in assay [1]; 0.101 in assay [2]; -0.155 in assay [3]; 0.63 in assay [4]; 1.29 in [5]; 1.53 in [6]. Moreover, the composite z-score turned out to be 1.34 in assay [7], 0.536 in assay [9] and 0.192 in assay [10]. Also, the z-score in assay [8] is 0.1 (inactive).

For the compound `COC(=O)[C@@]1(Cc2ccccc2)[C@H]2c3cc(C(=O)N(C)C)n(CCSCCO)c3C[C@H]2CN1C(=O)c1ccccc1`, the composite z-score was -0.303 in assay [1]; 1.07 in assay [2]; 0.0413 in [3]; 0.689 in assay [4]; 1.17 in assay [5]; 1.28 in assay [6]. For the same compound, the composite z-score is 1.24 in [7], 0.335 in assay [9] and 0.347 in [10]. In [8], the z-score is 1.27 (inactive).

As for `C=CC[C@@]1(C(=O)N(C)C)N=C(c2ccc(OCCCO)cc2)O[C@@H]1c1ccccc1N=[N+]=[N-]`, the composite z-score in [1] was found to be 1.12; in assay [2], 1.72; in assay [3] it was 0.0732; in assay [4], 0.622; in assay [5], 0.984; in assay [6], 1.52. The composite z-score in assay [7] came to 1.29; in assay [9], 1.21; in [10], 0.011. Also, the z-score in assay [8] was 2.35 (inactive).

Regarding `C=CCC(OC(C)=O)[C@@H]1[C@@H](N(Cc2ccc(-c3cccc(C(F)(F)F)c3)o2)C(=O)Cc2ccc(F)cc2)c2cc(OCCCO)ccc2N1C(=O)Cc1ccc(OC)cc1` (stereo not given in full), the composite z-score in assay [1] is -0.0361; in [2] it was -0.162; in assay [3] it was -0.0971; in [4] it was 0.318; in assay [5], -0.944; in assay [6], -0.14. The composite z-score was -0.751 in assay [7], -0.26 in [9] and -0.164 in assay [10]. Further, the z-score in [8] is -0.373 (inactive).

As for `O=C1OCC=C[C@H]2OC34C=CCN(c5ccc6ccccc6c5)C(=O)[C@H]3N(CCCCCCO)C(=O)[C@@H]4[C@@H]12` (stereo not given in full), the composite z-score was 0.787 in assay [1]; 1.94 in assay [2]; -0.133 in assay [3]; -0.566 in assay [4]; -1.15 in assay [5]; 0.781 in assay [6]. Besides, the composite z-score was 1.57 in assay [7], -0.302 in assay [9] and -0.226 in assay [10]. Moreover, the z-score in assay [8] was 0.78 (inactive).

Turning to `CN1C2C=C(CCCO)C(C3C(=O)N(C(N)=O)C(=O)C32)C1c1ccc(CN2CCCC2)cc1` (stereo not given), the composite z-score was 0.0355 in assay [1]; -0.214 in assay [2]; -0.143 in [3]; -0.0598 in [4]; -0.851 in assay [5]; -0.612 in assay [6]. Besides, the composite z-score in assay [7] is -0.24; in assay [9], -0.887; in assay [10], 0.141. The z-score in [8] is 0.75 (inactive).
